# About 1,400 (0.39%) of roughly 360,000 compounds were called active. What follows is part of a selection rich in actives, with near analogues and random picks from the rest. Values without a mark were called inactive. No stated cut-off is given here; in the data, active means inhibition above about 21%; inactive means the rest.
# Molecular target: Receptor-interacting serine/threonine-protein kinase 2 (Homo sapiens) (UniProt O43353)
# Assay: inhibitors of RIPK2 association with NOD2 – fluorescence, CHO cells, BLA complementation, primary screen (AID 624267);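 further: 0% = vehicle only and 100% = reference blocker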
# Details: CHO BLA complementation NOD2-RIPK2, CCF4 ratio; at 4.98 µM; hits give high values
# Receptor-interacting serine/threonine-protein kinase 2 (Homo sapiens), sequence (O43353 whole entry, looked up): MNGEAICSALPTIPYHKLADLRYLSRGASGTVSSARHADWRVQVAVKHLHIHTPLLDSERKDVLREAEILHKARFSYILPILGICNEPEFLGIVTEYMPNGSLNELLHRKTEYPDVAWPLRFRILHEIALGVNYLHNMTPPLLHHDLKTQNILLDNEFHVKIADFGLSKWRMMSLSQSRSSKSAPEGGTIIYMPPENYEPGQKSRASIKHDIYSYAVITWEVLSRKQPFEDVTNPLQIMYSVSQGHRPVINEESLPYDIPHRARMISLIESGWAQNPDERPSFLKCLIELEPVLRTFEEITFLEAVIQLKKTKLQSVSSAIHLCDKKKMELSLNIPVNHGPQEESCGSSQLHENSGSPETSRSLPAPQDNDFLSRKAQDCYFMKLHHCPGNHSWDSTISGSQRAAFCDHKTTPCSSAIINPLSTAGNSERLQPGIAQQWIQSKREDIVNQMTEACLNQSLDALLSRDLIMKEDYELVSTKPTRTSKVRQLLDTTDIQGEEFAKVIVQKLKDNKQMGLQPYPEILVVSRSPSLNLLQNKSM
row,SMILES,inhibition
1,CC(C)CC(=O)N=C1SC2CS(=O)(=O)CC2N1CCc1ccccc1 (configuration not stated),-9.18%
2,CCOc1ccccc1NC(=O)CCS(=O)(=O)c1cccc2nsnc12,5.35%
3,Cc1csc(NC(=O)C2CCCN2C(=O)OCC(C)C)n1 (configuration not stated),-2.47%
4,CC(=O)Nc1ccc(CNc2nc(NCCN(C)C)nc3cc(-c4ccccc4)sc23)cc1,11.1%
5,COCCCNC(=S)N1CCCC(c2nc3cc(C)c(C)cc3[nH]2)C1 (configuration not stated),-3.68%
6,CNC(=O)n1ccc(C(=O)N2CCCCC2)n1,1.22%
7,O=C(CCNc1n[nH]c(=O)[nH]c1=O)N/N=C\c1ccc(Br)cc1,-5.19%
8,Cc1nn(C)c(C)c1C(C)NC(=O)c1ccc(OC2CCN(Cc3ccccn3)CC2)cc1 (configuration not stated),-7.27%
9,CCC(CC)COC(=O)C1=C(C)NC(=O)NC1c1ccc([N+](=O)[O-])cc1 (configuration not stated),7.52%
10,NC(=O)NC(=O)C(OC(=O)CCNS(=O)(=O)c1ccccc1)c1ccccc1 (configuration not stated),-7.31%
11,COc1ccc(CN2CCCCC2C)cc1OC (configuration not stated),-10.3%
12,C=CCNC(=O)COC(=O)c1ccccc1C(=O)N(C)C1CCCCC1,-6.21%
13,CC(C)=CCC/C(C)=C/C(=O)O,3.56%
14,C[C@H]1CN([C@@H](C)CO)C(=O)Cc2cc(NC(=O)Cc3ccccc3)ccc2O[C@H]1CN(C)S(=O)(=O)c1cccs1,-4.34%
15,O=C(O)/C=C/C(=O)NNc1ccc([N+](=O)[O-])cc1,-11.2%
16,CC(C)(C)c1nnc(NC(=O)C2c3ccccc3Oc3ccccc32)s1,13.8%
17,O=C1NC(=O)C2C1C(c1ccc([N+](=O)[O-])cc1)=NN2Cc1ccccc1 (configuration not stated),43.2% (active)
18,Cc1ccccc1C(=O)NCC(c1ccco1)N1CCc2ccccc21 (configuration not stated),7.15%
19,COc1cccc(CNC(=O)COC(=O)CN2C(=O)NC3(CCCCC3C)C2=O)c1 (configuration not stated),-6.08%
20,O=C(Nc1ccc(OCCO)cc1)c1csc([C@H]2C[C@H](O)[C@@H](CO)O2)n1,-10.7%
21,CC(=O)Nc1ccc(C=Cc2ccc([N+](=O)[O-])cc2)cc1,23.5% (active)
22,CC(C)CC(CO)N1CCN(C(=O)c2ccc(Cl)cc2Cl)CCC1=O (configuration not stated),-4.88%

row,SMILES,inhibition
1,C/C(CC(C)C)=N\Oc1nc(C)cc(C)n1,-7.31%
2,O=C(NCCC1=CCCCC1)c1ccc(Cl)c([N+](=O)[O-])c1,-8.9%
3,O=C(CNc1ccccc1N1CCCC1=O)Nc1cc(Cl)ccc1-n1cncn1,4.89%
4,Cc1ccc(S(=O)(=O)Nc2ccc3c(c2)C(=O)N([C@H](C)CO)C[C@@H](C)[C@@H](CN(C)C(=O)Nc2cccc4ccccc24)O3)cc1,-59.7%
5,O=S(=O)(c1ccc(OCC(O)CN2CCN(c3ccccc3Cl)CC2)cc1)N1CCOCC1 (configuration not stated),-2.63%
6,CN1CCN(/N=C2/C(=O)Nc3ccc([N+](=O)[O-])cc32)CC1,1.73%
7,Cc1ncoc1C(=O)N1CCCC(C(=O)c2ccc3c4c(cccc24)CC3)C1 (configuration not stated),1.4%
8,CCN(CC)S(=O)(=O)c1ccc2[nH]c(=O)cc(C(=O)N(C)C3CCS(=O)(=O)C3)c2c1 (configuration not stated),-6.75%
9,O[C@H]1C[C@H](c2ccc(Cl)cc2)N(Cc2cccs2)C[C@@H]1n1cc(C2CC2)nn1,21.6% (active)
10,CC(=O)Oc1cccc(N2C(=O)CC(Nc3ccc(N4CCOCC4)cc3)C2=O)c1 (configuration not stated),-13.9%
11,Cn1c(SCC(=O)C(C)(C)C)nnc1-c1ccccn1,2.6%
12,COc1ccccc1N1N=C(c2cccs2)CC1c1ccccc1 (configuration not stated),49.9% (active)
13,CCCOC(=O)c1ccc(N2C(=O)c3ccccc3C2=O)cc1,1.19%
14,CN1CCN(/N=C/c2ccc(C#N)cc2)CC1,-13.1%
15,Cc1ccccc1CS(=O)(=O)CC1(O)CCN(C(=O)c2cccc(C(F)(F)F)c2)CC1,-2.24%
16,FC(F)Oc1ccccc1C1CC(c2ccc(Br)s2)Nc2ncnn21 (configuration not stated),-2.05%
17,C/C(=C/c1ccccc1)C(=O)N1CCN(c2ccccc2)CC1,-2.58%
18,COc1ccc(NC(=O)/C(Cl)=C(/Cl)S(=O)Cc2ccc(C)cc2)cn1 (configuration not stated),95.1% (active)
19,COc1cccc2sc(N(CCCN(C)C)C(=O)CCS(=O)(=O)c3ccccc3)nc12,31.7% (active)
20,Cc1cccc(N2Cc3ccccc3C2=NC(=O)c2ccc(Cl)nc2)c1,1.35%
21,COc1ccc(OC)c(C(C)NC(=S)Nc2ccc(S(=O)(=O)Nc3ncccn3)cc2)c1 (configuration not stated),2.38%
22,COc1cccc(-c2cnc(C(O)c3ccccc3OC)[nH]2)c1 (configuration not stated),-4.35%

row,SMILES,inhibition
1,COCCCNC(=O)Cn1c(=O)n(Cc2ccccc2Cl)c(=O)c2cc(OC)c(OC)cc21,-13.8%
2,COc1cc(/C=C(\C#N)c2nc3c(s2)CC(C)CC3)ccc1O (configuration not stated),23.2% (active)
3,O=[N+]([O-])c1ccc(Oc2ccc(F)cc2Br)c2ccncc12,-1.06%
4,C[C@H]1CN([C@@H](C)CO)C(=O)c2cc(-c3cccc(F)c3)cnc2O[C@@H]1CN(C)S(C)(=O)=O,21.8% (active)
5,C=CCn1cc(-c2cccc(C(F)(F)F)c2)cc(C#N)c1=O,0.01%
6,O=C(CN1CCN(S(=O)(=O)c2ccc(F)cc2)CC1)NC1CC1,0.22%
7,O=C(OCc1nnc(-c2ccccc2)o1)c1ccc2c(c1)C(=O)N(CCc1ccccc1)C2=O,9.8%
8,CCCc1ccc(-c2csc(NC(=O)Cc3cccs3)n2)cc1,21.1% (active)
9,COC(=O)[C@]1(C)CCC[C@@]2(C)C3CC[C@]4(OC(C)=O)C[C@@]3(CCC21)CC4=NO (some centres not stated),6.55%
10,CCc1nn(CCCC(=O)Nc2ccc(C)cc2C)c(=O)c2cc3occc3n12,4.65%
11,O=C1N(c2ccc(Cl)cc2)C(c2ccc(Cl)cc2)N2CCCN12 (configuration not stated),8.61%
12,N#CCCN(C(=O)COC(=O)c1ccc(S(=O)(=O)N2CCCCCC2)cc1)c1ccccc1,-9.9%
13,COCCCn1c(SCc2cccc(OC)c2)nc2cc(OC)c(OC)cc2c1=N,12.2%
14,CC(C)(C)C(=O)/C(C#N)=C/c1ccc(O)cc1,-19.2%
15,O=C1c2cccc3c([N+](=O)[O-])ccc(c23)C(=O)N1CC1CCCO1 (configuration not stated),80.1% (active)
16,O=C(CN1C(=O)NC2(CCCCCC2)C1=O)NCc1cccs1,5.08%
17,CC(=O)Nc1ccc(NC(=O)C(C)OC(=O)c2ccccc2C(=O)c2ccc(Cl)c([N+](=O)[O-])c2)cc1 (configuration not stated),3.48%
18,COC(=O)c1ccccc1N=NNc1ccc([N+](=O)[O-])cc1,2.92%
19,COc1ccc(NC(=O)COC(=O)c2n[nH]c3ccccc23)c(OC)c1,2.43%
20,CC(C)(C)n1nc2c(c1NC(=O)c1ccc(S(=O)(=O)N3CCCC3)cc1)CS(=O)C2 (configuration not stated),1.52%
21,CN(C)S(=O)(=O)c1cccc(C(=O)OCC(=O)N2CCCC2=O)c1,-8.86%
22,CCOC(=O)C1=C(C)NC2=C(C(=O)CC(C)(C)C2)C1c1ccsc1 (configuration not stated),2.36%

row,SMILES,inhibition
1,CCOC(=O)C1=C(C)N(C[C@@H]2CC[C@@H](Cc3ccc(-c4ccccc4)cc3)O2)C(=O)NC1c1ccc([N+](=O)[O-])cc1 (some centres not stated),22.2% (active)
2,Cc1cc(C)c(C)c(S(=O)(=O)Nc2ccc(O)cc2)c1C,-7.06%
3,CCN(CCO)C(=S)Nc1cc(C(=O)OC)ccc1C(=O)OC,-1.65%
4,N#Cc1cc([N+](=O)[O-])ccc1NC(=O)COC(=O)c1cnccn1,-8.54%
5,C[C@@H]1CN([C@H](C)CO)C(=O)c2cc(-c3ccc(F)cc3)cnc2O[C@H]1CN(C)C(=O)c1ccc(F)cc1,-5.43%
6,CC1CC(C)CN(S(=O)(=O)c2cccc(C(=O)N3C(=O)c4cccc(N)c4C3=O)c2)C1 (configuration not stated),30.1% (active)
7,O=C(NCc1ccncc1)C1CCN(C(=O)c2cccc(Cl)c2)CC1,-2.02%
8,Brc1ccc(C2=CC(c3ccco3)n3ncnc3N2)cc1 (configuration not stated),24.6% (active)
9,NC(=O)COc1ccccc1C(=O)NC12CC3CC(CC(C3)C1)C2,2.45%
10,O=C1/C(=C\c2ccc([N+](=O)[O-])cc2)CS(=O)(=O)C/C1=C/c1ccc([N+](=O)[O-])cc1,44.6% (active)
11,COc1cc(S(=O)(=O)Nc2ncn[nH]2)ccc1Cl,3.73%
12,O=C(NNC(=O)C1CCC1)c1ccccc1,-5.53%
13,CC(=O)N1CCN(S(=O)(=O)c2cccc(C(=O)NC3CCC(C)CC3)c2)CC1 (configuration not stated),-9.28%
14,O=C(O)c1ccc2c(c1)C(=O)N(c1ccc(/C=C/C(=O)c3ccccc3)cc1)C2=O,23.8% (active)
15,CC(Oc1ccccc1)C(=O)Nc1oc(-c2ccco2)c(-c2ccco2)c1C#N (configuration not stated),-14.4%
16,c1csc(-c2nnc(COc3ncnc4sccc34)o2)c1,2.97%
17,O=[N+]([O-])/C=C/c1ccc2c(ccn2Cc2ccccc2)c1,87.9% (active)
18,COc1ccc(C(C)=O)cc1CN1C(=O)NC2(CCCCC2C)C1=O (configuration not stated),-6.26%
19,COC(=O)Cc1cc(=O)oc2c(C)c(O)ccc12,33.2% (active)
20,COc1ccccc1Oc1ccc(N2CC(C(=O)OCC(=O)c3ccc(F)cc3)CC2=O)cc1 (configuration not stated),-13.1%
21,CCOc1ccccc1C1CC(c2ccccc2)Nc2nc(N)nn21 (configuration not stated),-8.78%

# Source: PubChem BioAssay AID624267 (The Scripps Research Institute Molecular Screening Center, 2012)
